# From PubChem
# Only a selection was taken, and hits are over-represented in it overall.
# KDM5B inh – blocks human KDM5B histone demethylase activity. AID 1347165. Q9UGL1. 220,000 tested, 2.6% active. KDM5B demethylase, FDH-coupled NADH fluorescence (FDH is formaldehyde dehydrogenase). Potency, µM (titrated, usually from 57.7 µM), actives largely listed as inhibitors; active means well fitted inhibition curve with a large enough effect; further: 0% is about no effect; nearly all actives have a fitted effect of over 70% in size
#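 Inhibition is measured as reduced NADH fluorescence generation from FDH coupling to formaldehyde release. Truncated KDM5BΔAP at 200 nM final acts on H3K4me3 peptide (12.5 µM in substrate mix) in pH 7.5 HEPES buffer with Tween-20, 30 min, room temperature.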
# An asterisk follows results filed as active; i = inactive. Potency means the concentration at half of the fitted maximal effect.
SMILES,KDM5B inh
COc1ccc(N2CCN(c3cc(C4CC(N)C4)nc(N)n3)CC2(C)C)cc1 (stereo not drawn),i
Cc1noc([C@@H](C)NC(=O)c2ccc(Cl)cc2)c1C(=O)O,i
C[C@H](NC(=O)c1ccccc1)C(=O)N1CCN(c2ccccc2)CC1,i
Cc1cc(C)c(C(=O)O)c(N2CCC3(CC2)C(C(=O)O)CC(=O)N3C)n1 (stereo not drawn),i
CC(=O)N1CCN(c2nc3ncccc3o2)CC1,32µM*
Cc1ccccc1NC(=O)C(=O)c1c[nH]c2ccccc12,i
O=C(NCCCn1ccnc1)c1ccc(S(=O)(=O)Nc2ccccc2)cc1,i
CN(C)S(=O)(=O)c1cc(C(=O)NCc2coc(-c3cccs3)n2)ccc1Cl,i
Cc1ccc(NC(=O)Cn2c(N3CCCCC3)nc(C)c(C)c2=O)c(Cl)c1,i
Cc1nc(NCC2CC2)ncc1C(=O)O,22µM*
Cc1nc(CCNC(=O)C2CCC2)no1,i
Cc1nnc(-c2cc(-c3cccc(F)c3)ccn2)n1CCN1CCOCC1,i
Cc1ccccc1-n1cc(-c2ccnc(NC(C)Cc3ccncc3)n2)cn1 (stereo not drawn),25µM*
COCC(=O)N[C@H]1C[C@H]2C(=O)Nc3ccc(-c4cccs4)cc3C(=O)N2C1,35µM*
CN1CCCC(CN(C)C(=O)c2cc(-c3cnn(CCO)c3)nc3ccccc23)C1 (stereo not drawn),32µM*
CC(=O)NCC1CCCN(Cc2ccc(-c3ccccc3C#N)o2)C1 (stereo not drawn),28µM*
Cc1noc(C)c1S(=O)(=O)N1CCC(c2noc(-c3cccnc3)n2)C1 (stereo not drawn),i
O=C(NC1CC1)c1cnn2ncccc12,32µM*
Cc1noc(C)c1CC(=O)N1CCCn2cc(-c3ccccc3)nc21,i
CNc1nc(-c2cc(C)n(-c3cc(C)on3)c2C)cs1,i
Cc1cn2nnc(C(=O)NCc3ccc(OC(C)C)cc3)c2c(=O)[nH]1,i
c1cncc(COc2cc3c(cn2)NCCN(CC2CCCCC2)C3)c1,25µM*
Cc1cc(C)c(CNC(=O)c2nc(-c3ccccc3)cc3c2ccn3C(C)C)c(=O)[nH]1,i
c1ccc(N2CCN(c3nc(N4CCCC4)c4nccnc4n3)CC2)cc1,i
O=C(COc1ccc(-c2ccccc2)cc1Cl)OCC(=O)c1ccc[nH]1,i
SMILES,KDM5B inh
CNC(=O)c1cccc(NC(=O)C2CCCCC2)c1,i
CC(=O)N1CCN([C@H]2[C@@H]3OC[C@@H](O3)[C@@H](NC(=O)Nc3ccc(F)cc3)[C@@H]2O)CC1,i
CCN1C(=O)CCC2(C(=O)NCCN(C)C3CCCCC3)CCCC=C12 (stereo not drawn),i
COc1ccc(-c2ccnc3nc(Cc4ccc(F)cc4)nn23)c(F)c1,25µM*
CC(C)c1noc(-c2cn(C3CCN(C(=O)c4cc(Cl)ccc4F)C3)nn2)n1 (stereo not drawn),i
O=C(C1=C(O)C(=O)N(CCc2ccccc2)C1c1ccc(Br)cc1)c1cccs1 (stereo not drawn),i
Cc1noc(-c2cccs2)c1C(=O)NC(C)c1cccc2ccccc12 (stereo not drawn),32µM*
CCOc1cc(=O)n2c(c1C(=O)NCCCN1CCCc3ccccc31)CCCCC2,11µM*
COc1ccccc1OCC(=O)c1c(C)[nH]c2ccccc12,i
CN(C)c1ccc(CN2Cc3[nH]cnc3C[C@H]2c2nc(-c3ccccc3)no2)cc1,i
CCc1c(C(=O)N2CCCN(C)C3(CCN(C)CC3)C2)csc1C,i
Fc1ccc(-c2cccc(CN3CCOCC3)c2)c(Cl)c1,i
CC1(C)CNC(=O)c2nc(C3CCCN(Cc4ccccc4)C3)[nH]c2C1 (stereo not drawn),i
COCc1cccc(C(=O)NCc2ccc(C(=O)O)cc2)c1,i
O=C([C@@H]1Cc2nc[nH]c2CN1CC1CC1)N1CCCC1,i
CC(C)(C)c1nnc2c3cnn(-c4ccccc4)c3ncn12,i
COc1ccc2c(c1)c(C(C(=O)O)N1CCN(C(C)=O)CC1)cn2CC(=O)O (stereo not drawn),i
O=C(O)c1cccc(S(=O)(=O)Nc2cc(F)ccc2OCC(F)(F)F)c1,i
COc1ccc2ccccc2c1/C=C(/C#N)C(=O)Nc1ccccc1C(F)(F)F,i
Nc1nccnc1C(=O)Nc1cccc(F)c1,i
COc1ccc(OCC2(C)COc3ccc(C(=O)NCCN4CCOCC4)cc3N2)cc1 (stereo not drawn),35µM*
CCOc1ccc(-c2ccnc(N3CCOC(CN)C3)n2)cc1C(=O)O (stereo not drawn),28µM*
COc1ccc(-c2noc(-c3nc(C)no3)n2)cc1,i
CC(=O)c1ccc(NC(=O)O[C@@H]2CO[C@H]3[C@@H]2OC[C@@H]3n2nnnc2SCc2ccco2)cc1,i
C=C(C)COc1ccc2c(=O)c(-c3ccc(OC)c(OC)c3)c(C)oc2c1,i
SMILES,KDM5B inh
COc1cc(CNC(=O)C23CC4CC(CC(C4)C2)C3)ccc1OC(F)F,i
O=C(Cn1nc(-c2cccs2)ccc1=O)NC1CCCc2c1[nH]c1c(Cl)cccc21 (stereo not drawn),i
Cc1[nH]c2ccc(C(=O)N(Cc3ccccc3F)C3CC3)cc2c1C,i
COc1ccc(CN2CCNc3cc(Nc4cccnc4)ncc3C2)cc1O,i
O=C(CCSc1nc(Cl)nc2nc[nH]c12)NCc1ccccc1,i
CCc1ccc(NC(=O)c2cc(CN3CCOCC3)on2)cc1,i
CC(=O)c1ccc2ccccc2c1OCc1ccccc1C#N,i
Cc1cccc(-c2noc([C@@H]3C[C@@H](O)CN3Cc3cccc(C#N)c3)n2)c1,i
CN(CC1CC1)C(=O)c1cc(-c2ccccc2Cl)nc2ccccc12,i
Cc1ccc(NC(=O)C2(c3ccccc3)CCCC2)cc1,i
CCC(C)NS(=O)(=O)c1c(C)cc(N2C(=O)CCS2(=O)=O)cc1C (stereo not drawn),i
COc1ccc(-c2ccnc(N[C@H]3CO[C@H]4[C@@H]3OC[C@@H]4NC(=O)c3ccc4c(c3)OCO4)n2)cc1,i
CCCCC(=O)Nc1ccc2oc(-c3ccc(Cl)cc3)nc2c1,i
COC(=O)c1cn([C@H]2CO[C@H]3[C@@H]2OC[C@@H]3NC(=O)COc2ccccc2)nn1,i
CN(CC(=O)Nc1cccc(F)c1)C(=O)c1cccc(C(=O)N(C)CC(=O)Nc2cccc(F)c2)n1,i
CCN(C(=O)c1cc(-c2ccccc2)c(N2CCOCC2)s1)C1CCS(=O)(=O)C1 (stereo not drawn),i
O=C(CCc1cccs1)Nc1cccc(C(=O)N2CCCC2)c1,i
O=C1Nc2ccc(Br)cc2C(=O)N2CC[C@H](NS(=O)(=O)c3cccs3)C[C@@H]12,i
COCc1nc2nccc(-c3cccs3)n2n1,i
N#Cc1nc(COc2cccc(Cl)c2)oc1N1CCCCCC1,i
COC(=O)C(C)Oc1ccc2c(=O)c(-c3ccc4c(c3)OCCO4)coc2c1 (stereo not drawn),i
CN(Cc1ccccc1)C(=O)C[C@@H]1c2nc(NC(=O)c3ccc(F)cc3)sc2C[C@@H]2[C@](C)(CO)[C@H](O)CC[C@]21C,35µM*
C[C@]1(O)CCN(C(=O)CCc2c[nH]c3ccccc23)C[C@@H]1O,i
Cc1nn2c(nnc3c(=O)n(-c4cc(Cl)cc(Cl)c4)ccc32)c1-c1ccccc1,i
CNC(=O)c1ccn2nccc2c1,i
Cc1noc(C)c1-c1cc(-c2cccnc2)cn2cncc12,35µM*
